Hit rate of the full screen: of about 150,000 compounds, about 6,500 (4.3%) were called active. Inconclusive results (about 12%) are left out. Calls come from the whole dose curve; as a rule, active = well fitted inhibition curve with a large enough effect (not every such curve was filed as active); inconclusive = small, poorly fitted or top-dose-only effect, or another doubt; inactive = no such curve, though single readings can be large or run the other way. Only a selection was taken, and actives are over-represented in it overall.
molecular target: 15-hydroxyprostaglandin dehydrogenase [NAD(+)] (Homo sapiens) (UniProt P15428); experiment: qHTS Assay for Inhibitors of HPGD (15-Hydroxyprostaglandin Dehydrogenase); conditions: purified HPGD, NADH fluorescence kinetic, PGE2 substrate; activity change, negative = inhibition: active compounds read low
Sequence (P15428 whole entry, looked up): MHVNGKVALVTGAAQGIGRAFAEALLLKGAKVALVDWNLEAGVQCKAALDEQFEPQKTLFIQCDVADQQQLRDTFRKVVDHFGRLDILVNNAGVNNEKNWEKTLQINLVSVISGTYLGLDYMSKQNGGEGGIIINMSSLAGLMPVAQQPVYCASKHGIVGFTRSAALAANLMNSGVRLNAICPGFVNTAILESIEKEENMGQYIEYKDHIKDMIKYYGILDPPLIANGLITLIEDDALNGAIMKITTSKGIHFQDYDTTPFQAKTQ
In short: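 20 nM HPGD preincubated 15 min at room temperature with compound in 50 mM Tris-HCl pH 8, 0.01% Tween 20. Started with 1 mM NAD+ and 30 uM prostaglandin E2; NADH fluorescence (360/450 nm) read 5 times over 30-s intervals, last minus first.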
% is set by controls: 0 for no effect and ±100 for the full control effect; potency is the fitted concentration of half-maximal effect.

Activity change, negative = inhibition, inactive:
C/C(=N\NS(=O)(=O)c1ccc(Cl)cc1)c1ccc(NC(=O)c2ccco2)cc1 -18.3%
Cc1cc(=O)[nH]c(SCc2cccc(F)c2)n1 -22.9%
COc1ccc(OCC(=O)Nc2cc(C)c(Cl)cc2OC)c([N+](=O)[O-])c1 -1.27%
COc1ccc(CNC(=O)C2CCC(CNc3c(N4CCOCC4)c(=O)c3=O)CC2)cc1 (stereo not given) -17.3%
C/C(Cc1ccccc1)=N\NC(=O)CNC(=O)c1cccc(Br)c1 -6.55%
Cc1ccc(/C(N)=N/OC(=O)COc2ccc(Cl)c(C)c2)cc1 -14.6%
CCc1ccc(NC(=O)C(C)OC(=O)/C=C/c2cccc([N+](=O)[O-])c2)cc1 (stereo not given) -2.79%
C/C(=N/NC(=O)CSc1ccccn1)c1ccc([N+](=O)[O-])cc1 -12.7%
CCS(=O)(=O)N1Cc2ccccc2CC1C(=O)Nc1nc2ccc(F)cc2s1 (stereo not given) -14%
CC(C)OCCCNC(=O)c1cc(Sc2ccc(F)cc2)nc2ccccc12 -12.9%
COc1ccc2nc(Nc3nc(-c4cc5ccccc5oc4=O)cs3)sc2c1 -10.8%
CC1CCCC(NC(=O)CSc2nccn2C)C1C (stereo not given) -27.8%
CC1CCCCN1S(=O)(=O)c1ccc(S(=O)(=O)N(CC(=O)Nc2ccccc2)Cc2cccs2)cc1 (stereo not given) -10.3%
Cc1ccc(C(=O)NC(=S)NCCN2CCOCC2)cc1 -5.64%
CC(C)NS(=O)(=O)c1ccc(OCC(=O)Nc2ccc3c(c2)OCCO3)cc1 0.139%
COc1ccc(NC(=O)COC(=O)c2ccc(NS(=O)(=O)/C=C/c3ccccc3)cc2)cc1 -13.7%
Cn1c(NC(=O)c2ccc3c(c2)OCO3)cc(=O)n(C)c1=O -14.1%
CCOC(=O)c1c(/N=C/C2C(=O)CC(C)(C)CC2=O)sc(C)c1C -11.6%
CCOC(=O)c1c(C)[nH]c(C)c1C(=O)CSc1nc(N)cc(N)n1 -1%
O=C(NCc1ccco1)c1cc(-c2cccnc2)nc2ccc(Cl)cc12 -28%

Potency, active:
CCCCCNC(=O)c1cccnc1SCC(=O)Nc1ccccc1OC 10 µM
CC1CCN(C(=O)c2ccc(CSc3ccc(Cl)cc3)cc2)CC1 0.891 µM
Cc1cc(C)c(C#N)c(SCS(=O)c2ccc(C(C)(C)C)cc2)n1 (stereo not given) 15.8 µM
Cc1ccc(O)c(-c2cc(C(=O)Nc3c(C)n(C)n(-c4ccccc4)c3=O)[nH]n2)c1 20 µM
Cn1c(-c2sc3cc(C(F)(F)F)cnc3c2-c2ccccc2)n[nH]c1=S 31.6 µM

From PubChem BioAssay AID894 (National Center for Advancing Translational Sciences (NCATS), 2007)
